# Screening data: PubChem BioAssay, National Center for Advancing Translational Sciences (NCATS)
# Six1-Eya2 blk = qHTS Assay for Inhibitors of the Six1/Eya2 Interaction | AlphaScreen GST-Six1/His-Eya2 binding, biochemical; active compounds read low | activity change, % (no concentration beside the values) | 0.56% of 360,000 active; in the data active means activity change below about -65%; inconclusive means mostly about -30% to -63%
# Target sequence (O00167 whole entry, looked up): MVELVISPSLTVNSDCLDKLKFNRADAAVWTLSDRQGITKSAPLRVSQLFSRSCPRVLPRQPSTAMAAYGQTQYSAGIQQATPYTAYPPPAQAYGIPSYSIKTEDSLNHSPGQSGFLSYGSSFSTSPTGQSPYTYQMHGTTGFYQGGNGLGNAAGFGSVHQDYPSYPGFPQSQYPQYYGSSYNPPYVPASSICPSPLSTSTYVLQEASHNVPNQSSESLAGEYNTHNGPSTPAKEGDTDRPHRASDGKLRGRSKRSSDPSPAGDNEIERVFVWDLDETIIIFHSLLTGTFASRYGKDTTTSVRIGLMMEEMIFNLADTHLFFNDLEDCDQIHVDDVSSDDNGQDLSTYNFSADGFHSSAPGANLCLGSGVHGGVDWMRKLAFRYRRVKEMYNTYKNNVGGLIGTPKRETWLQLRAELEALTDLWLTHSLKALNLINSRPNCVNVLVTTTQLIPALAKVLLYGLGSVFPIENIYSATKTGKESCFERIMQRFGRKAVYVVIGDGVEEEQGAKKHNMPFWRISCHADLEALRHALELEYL
# Target sequence (Q15475 whole entry, looked up): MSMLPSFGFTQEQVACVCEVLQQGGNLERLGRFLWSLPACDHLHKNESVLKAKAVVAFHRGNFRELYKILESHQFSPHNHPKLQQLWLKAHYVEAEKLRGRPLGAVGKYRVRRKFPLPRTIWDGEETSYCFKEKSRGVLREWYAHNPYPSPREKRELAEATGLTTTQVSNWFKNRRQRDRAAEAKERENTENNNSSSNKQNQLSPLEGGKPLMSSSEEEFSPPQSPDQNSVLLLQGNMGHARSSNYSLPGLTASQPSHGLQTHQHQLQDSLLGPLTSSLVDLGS
#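 Homogeneous AlphaScreen proximity assay pairing GST-Six1 with His-tagged Eya2 (added as 5X mix: 250 nM and 500 nM) in 50 mM Tris pH 8.0, 300 mM NaCl, 1 mM TCEP. Glutathione donor and nickel acceptor beads; 1 h, 37 °C, dark.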
# DT40 TDP1 no CPT = qHTS for Inhibitors of human tyrosyl-DNA phosphodiesterase 1 (TDP1): qHTS in cells in absence of CPT; DT40 Tdp1-/- hTDP1 cells, no CPT, ATP luminescence, 48 h; Potency, µM (doses to about 46.2 µM), for the others: top-dose activity change, negative = growth inhibition, actives largely listed as inhibitors; 15% of 420,000 active; further: potency means the concentration at half of the fitted maximal effect; nearly all actives have a fitted effect of over 55% in size
#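 Growth of hTDP1-complemented DT40 Tdp1-knockout cells is measured by ATP luminescence after at least 48 hr compound exposure at 37 °C, with DMSO substituting for the 20 nM CPT used in the parallel screen.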
# IL-1B inflam inh = qHTS for Inhibitors of Inflammasome Signaling: IL-1-beta AlphaLISA Primary Screen. THP-1 LPS/ATP IL-1B secretion, AlphaLISA, 16 h; active compounds read low. 4.7% of 360,000 active. activity change, % at 57.5 µM; in the data active means activity change below about -50%; inconclusive means mostly about -30% to -49%
#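 THP-1 cells pretreated 1 hr with compounds (up to 57.5 uM final), then stimulated with LPS (250 ng/mL final) plus ATP (1.25 mM final); secreted IL-1B measured by AlphaLISA after 16 hr, decreased signal indicating inhibition.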
# TDP1 block = qHTS Assay for Inhibitors of Tyrosyl-DNA Phosphodiesterase (TDP1); Potency, µM (titrated, usually from 130 µM), for inactives: at the highest dose activity change, negative = inhibition, hits mostly inhibitors; Tyrosyl-DNA phosphodiesterase 1 (Homo sapiens), Q9NUW8; AID 485290, 2010; recombinant TDP1, AlphaScreen DNA substrate cleavage; 0.28% of 350,000 active; further: potency means the concentration at half of the fitted maximal effect; nearly all actives have a fitted effect of over 40% in size
#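 AlphaScreen read-out: signal falls as enzyme removes the 3' tyrosine-FITC from a 5'-biotinylated DNA oligo (15 nM, 5 min, RT). Enzyme was E. coli-made recombinant Tdp1 at 1 nM, exposed to compound for 15 min beforehand; beads 10 ug/ml, 10 min.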
# CtBP-E1A blk = qHTS Assay for Inhibitors of the CtBP/E1A Interaction; AlphaScreen GST-E1A/His-CtBP binding, 1536-well; active compounds read low; activity change, % (test concentration not listed); 0.49% of 340,000 active; AID 651724, 2012; in the data active means activity change below about -65%; inconclusive means mostly about -30% to -63%
#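 AlphaScreen with 125 nM GST-E1A and 125 nM His-CtBP (5X stocks) in Tris pH 8.0, 300 mM NaCl, BSA, Tween 20, TCEP. Compounds preincubated 2 h at 37 deg C, then glutathione donor/nickel acceptor beads added for 1 h at 37 deg C in dark.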
# TDP1 cell CPT = qHTS for Inhibitors of human tyrosyl-DNA phosphodiesterase 1 (TDP1): qHTS in cells in presence of CPT; 12% of 420,000 active; Potency, µM (titrated, usually from 46.2 µM), without a hit: at the highest dose activity change, negative = growth inhibition, hits mostly inhibitors; chicken DT40 Tdp1-/-;hTDP1 cells + 20 nM CPT, ATP luminescence, 48 h; AID 686979, 2013; further: potency means the concentration at half of the fitted maximal effect; nearly all actives have a fitted effect of over 55% in size
#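 Chicken DT40 Tdp1-/- cells stably complemented with human TDP1 were seeded at 400 cells/well in medium containing 20 nM camptothecin, exposed to pin-transferred compounds, and grown at 37 °C for at least 48 hr. Viability was read as ATP luminescence.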
# An asterisk follows results filed as active; ? = inconclusive; / = not tested or not shown; [ ] = dose if it differs, or a comment. Sampled rows, rich in hits. Any-hit rate of the full collection: about 18%. Unless noted, the call rests on the fitted dose curve; in most records, active means well fitted curve in the direction sought with a large enough effect; inconclusive means small, poorly fitted or top-dose-only effect, or another doubt; inactive means no such curve, though single readings can be large; an effect the other way counts as inactive or inconclusive. On the % scale 0 is the no-effect control and ±100 the full control effect.
SMILES,Six1-Eya2 blk,DT40 TDP1 no CPT,IL-1B inflam inh,TDP1 block,CtBP-E1A blk,TDP1 cell CPT
CCOC(=O)C(CC)(CC)C(=O)/C=C/c1ccc(Br)cc1,6,16µM*,-103*,0%,-10,?
CC(=O)Nc1cccc(NC(=O)CSc2ncc(C(=O)Nc3ccccc3)c(=O)n2C)c1,-16,8.2µM*,-100*,3%,1,5.8µM*
O=C1CCCN1CCCNc1nc2c(S(=O)(=O)c3ccccc3)nnn2c2ccc(Cl)cc12,?,?,?,2%,?,21µM*
CCOC(=O)[C@]12CCC=C1N(Cc1ccc(Cl)cc1Cl)C(=O)[C@H](CC(=O)NCc1ccc(OC)c(OC)c1)C2,-11,?,-22,/,4,16µM*
COc1ccc(N(CC(=O)Nc2cc(C)ccc2C)S(=O)(=O)c2c(C)noc2C)cc1,-4,-27%,45,1%,3,?
COc1ccc2cc([C@H](C)C(=O)N(C)Cc3ccccc3N3CCCC3)ccc2c1,-25,26µM*,-8,10%[0.0935 µM],?,23µM*
COc1cc2c3nc4n(c(=O)c3n(CC(=O)N3CCCC3)c2cc1OC)CCS4,7,-6%,-5,/,-1,-1%
Cc1ccccc1OCCCn1c(CO)nc2ccccc21,0,18µM*,3,-3%,8,?
COC(=O)c1[nH]c2cc(OC)ccc2c1NC(=O)CCN1CCN(c2ccccc2)CC1,-11,?,-14,3%,-3,?
Cc1nc2ccccc2c(=O)n1CCc1ccccc1,0,?,38,/,-1,?
O=C1NC(=Nc2ccccc2)S/C1=C\c1cccs1,-29,?,12,-8%,-9,?
CC(C)(C)c1ccc(OCC(=O)Nc2ccncc2)c(Br)c1,6,7.3µM*,39,/,/,8.2µM*
O=C(C1CC1)N1CCN(c2ccc([N+](=O)[O-])cc2-n2cccc2)CC1,-16,13µM*,-6,4%,-22,12µM*
Cc1ccc(N2CCN(S(=O)(=O)N(C)C)CC2)cc1C,-6,-12%,11,-10%,-2,-10%
CCOc1ccc2nc(N/C(N)=N/S(=O)(=O)c3ccc(C)cc3)nc(C)c2c1,-2,?,-21,/,-4,?
Cc1cccc(C)c1OCC(=O)N/N=C/c1cccnc1,5,15µM*,13,-10%,3,?
COc1ccc(OC)c(S(=O)(=O)Nc2ccc(-c3ccc4nnc(C)n4n3)cc2)c1,-10,8.2µM*,36,2%,1,8.2µM*
COc1cccc(/C=C/C(=O)OCC(=O)Nc2ccc(S(=O)(=O)N3CCCC3)cc2)c1,-3,-27%,-12,-5%,?,8%
CCOc1ccccc1NC(=O)c1cc(SC)ccc1Cl,20,18µM*,47,3%,-14,?
Cc1ccc(C(=O)NCC(C)NC(=O)c2ccc(C)c(C)c2)cc1C (configuration not stated),-1,26µM*,-26,/,6,?
Cc1o[nH]c(=O)c1CC[C@H](N)C(=O)O,/,-7%,/,1%,/,8%
CCOC(=O)c1ccc(N2C(=O)C(CC(N)=O)N(NC(=O)c3cccc(F)c3)C2=S)cc1 (configuration not stated),1,10%,-9,/,/,3%
NC(=O)c1c(NC(=O)CN2C(=O)CCC2=O)sc2c1CCCCC2,-2,-20%,0,1%,2,-5%
CCc1cc(C(=O)Nc2cc(Cl)ccc2N2CCN(C)CC2)sc1C,3,23µM*,-10,-9%,-17,?
Cn1c(=O)c(C(=O)c2ccccc2)nc2ccccc21,-2,-14%,14,8%,6,-5%
SMILES,Six1-Eya2 blk,DT40 TDP1 no CPT,IL-1B inflam inh,TDP1 block,CtBP-E1A blk,TDP1 cell CPT
CCCc1ccc(NS(=O)(=O)c2c(C)oc(C)c2C(=O)OC)cc1,6,21µM*,-8,/,-3,?
COC(=O)c1c(C)[nH]c(O)c1C=Nc1ccc(C#N)cc1,-16,?,-25,-3%,/,-15%
CCNC(=O)C1(C)CCCN(C(=O)c2csc3ccccc23)C1 (configuration not stated),12,-4%,6,/,-24,20%
C[C@@H]1CC2[C@@H]3C[C@H](F)C4=CC(=O)C(Cl)=C[C@]4(C)[C@@]3(F)[C@H](O)C[C@]2(C)[C@@]1(O)C(=O)CO (some centres not stated),/,/,/,6%,/,/
CCCOc1ccccc1NC(=O)/C=C/c1ccc(OC)c(S(=O)(=O)N2CCOCC2)c1,-12,16µM*,-23,/,4,?
Cc1cc(NC(=O)c2oc3ccccc3c2C)ccc1-n1cnnn1,-1,23µM*,/,2%,11,18µM*
COc1ccccc1NC(=S)N(Cc1ccco1)Cc1cc2cc(C)c(C)cc2[nH]c1=O,-13,5.2µM*,-54*,5%,0,4.1µM*
COc1ccccc1C1(CC(=O)O)CCOC(C)(C)C1 (configuration not stated),-6,-20%,7,4%,1,-14%
CC(C)NCC(O)Cn1c2c(c3ccccc31)CCc1c-2cnn1-c1ccccc1 (configuration not stated),-27,5.8µM*,-16,7%,-27,3.7µM*
Cc1cc(=O)oc(C)c1C(=O)NCCCN1C(C)CCCC1C (configuration not stated),7,2%,-4,4%,11,-5%
COc1ccccc1-c1noc2c1C(=O)N(Cc1cn(-c3ccc(Cl)cc3)nn1)CC2,?,23µM*,0,/,-12,?
CCc1ccccc1NC(=O)c1cnc(N2CCCCC2)c2ccccc12,/,?,/,-7%,/,18µM*
CCc1nc2ccccc2c(C(=O)O)c1C,4,2%,69,2%,1,1%
